Assay results: PubChem BioAssay (NCI)
The panel holds about 83,000 compounds, 20% with a hit somewhere; the sample as a whole holds those more often.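 Results are percent growth after 48 hours of single-concentration exposure. 100 means growth as in untreated cells, lower positive values show inhibition; negative values down to -100 show cell death.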 Values without a mark were called inactive. Calls of active or inactive are those of the source. How the source made its calls: active means growth percent below 10; inactive means the rest.

Key:
Assay in all cases: NCI-60 one-dose screen, 48 h (100 = growth as untreated, 0 = no growth, -100 = all killed)
NCI-H23 lung = conditions: 10 µM unless noted
NCI-H226 lung = conditions: 10 µM unless noted
NCI-H322M lung = conditions: 10 µM unless noted
HOP-62 NSCLC = conditions: 10 µM unless noted
NCI-H460 lung = conditions: 10 µM unless noted
HOP-92 NSCLC = conditions: 10 µM unless noted
NCI-H522 lung = conditions: 10 µM unless noted
A549/ATCC NSCLC = conditions: 10 µM unless noted
786-0 renal = conditions: 10 µM unless noted
COLO 205 colon = conditions: 10 µM unless noted
DU-145 prostate = conditions: 10 µM unless noted
K-562 leukemia = conditions: 10 µM unless noted
MDA-MB-231 breast = conditions: 10 µM unless noted
RXF 393 renal = conditions: 10 µM unless noted
SF-268 CNS = conditions: 10 µM unless noted
SF-295 CNS = conditions: 10 µM unless noted
SF-539 CNS = conditions: 10 µM unless noted
UACC-257 melanoma = conditions: 10 µM
M14 melanoma = conditions: 10 µM unless noted
MALME-3M melanoma = conditions: 10 µM unless noted

Compound	growth (NCI-H23 lung)	growth (NCI-H226 lung)	growth (NCI-H322M lung)	growth (HOP-62 NSCLC)	growth (NCI-H460 lung)	growth (HOP-92 NSCLC)	growth (NCI-H522 lung)	growth (A549/ATCC NSCLC)	growth (786-0 renal)	growth (COLO 205 colon)	growth (DU-145 prostate)	growth (K-562 leukemia)	growth (MDA-MB-231 breast)	growth (RXF 393 renal)	growth (SF-268 CNS)	growth (SF-295 CNS)	growth (SF-539 CNS)	growth (UACC-257 melanoma)	growth (M14 melanoma)	growth (MALME-3M melanoma)
Nc1c(C(=O)Nc2ccccc2)sc2nc3c(cc12)CN(Cc1ccccc1)CC3	79.1%	45.2%	50%	52.1%	32.8%	20.2%	80.2%	54.2%	28.8%	97.8%	58.9%	61.1%	42.6%	49.9%	48.8%	66.4%	12.6%	74%	82.2%	–
Cc1ccc(C2=NN(c3ccc(S(N)(=O)=O)cc3)C(c3cn(-c4ccccc4)nc3-c3ccccc3)C2)cc1 (stereo unspecified)	93.8%	97.8%	101%	105%	38.9%	27.7%	75.2%	65%	109%	101%	65.7%	21.9%	82.7%	95.8%	42.7%	104%	112%	98.8%	96.1%	–
CC(=O)Nc1ccc(S(=O)(=O)NC(CCC(=O)Nc2ccc(Cl)cc2)C(=O)O)cc1 (stereo unspecified)	97.3%	96.8%	96.9%	92.2%	105%	113%	97.1%	93.8%	107%	97.8%	102%	77.4%	95%	108%	102%	98.8%	99.2%	98%	99.2%	–
CCCCCCCCCCCCOB(OCCCCCCCCCCCC)OCCCCCCCCCCCC	88.3%	99.3%	101%	94.5%	109%	101%	95.2%	97.8%	120%	98.2%	100%	92.5%	–	114%	97.2%	104%	106%	95.4%	117%	90.4%
CCCC1OC(c2ccc(C(C)C)cc2)OCC1CC (stereo unspecified)	98.8%	100%	98%	74%	123%	101%	87.2%	75.8%	–	99.6%	110%	102%	107%	115%	103%	104%	96.3%	–	101%	106%
O=S(=O)(NCCNc1nccc(-c2c(-c3ccccc3)nc3sccn23)n1)c1ccc(O)cc1	50.3%	46%	58.2%	58.9%	21.4%	61.3%	65.4%	32.2%	64.1%	28.5%	46%	35.9%	50%	45.9%	46.5%	47.3%	59.2%	82.4%	35.7%	–
CCOC(=O)c1ccccc1NC(c1ccccc1)c1ccc2cccnc2c1O (stereo unspecified)	30.3%	7.15% (active)	42.5%	16.4%	6.16% (active)	16.5%	-1.69% (active)	21.6%	1.44% (active)	16.3%	36.9%	30.2%	–	25%	28.6%	25.4%	11.8%	22.1%	15.7%	54.4%
O=C(Nc1ccccc1)OCC1OCOC(COC(=O)Nc2ccccc2)C1OC(=O)Nc1ccccc1 (stereo unspecified)	67.1%	84%	49.4%	64.8%	6.23% (active)	94.9%	38.2%	47.9%	49.3%	91.6%	43.7%	57.9%	–	37%	39.8%	90.5%	72.4%	102%	16.2%	72.2%
